In experiment [1] the target is Lysosomal acid glucosylceramidase (Homo sapiens) (UniProt P04062). In words: Glucocerebrosidase-p2 (AID 348; in the data active means potency below about 10 µM; further: potency means the concentration at half of the fitted maximal effect). The settings on record: purified GBA, blue fluorogenic substrate, 40 min. Put shortly:
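Compounds titrated from 0.6 nM upwards against 0.2 nM enzyme in pH 5.9 citric acid/KH2PO4, taurocholate, tween-20; blue fluorogenic substrate 80 uM, 40 min room temperature, stopped and read Ex 365/Em 440 for AC50.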

Experiment [2] is described as follows: AP1 Signaling Pathway (AID 357; active means well fitted curve in either direction with a large enough effect, not every such curve was filed as active; further: on the % scale 0 is the no-effect control and ±100 the full control effect). Particulars: ME-180 AP-1-bla reporter, EGF-induced, beta-lactamase ratio, 5 h; at 7.69 µM (top of the series) unless noted. Put shortly: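 ME-180 cells with beta-lactamase reporter under AP-1 response element, stimulated with EC50 EGF; compounds tested in titration series, 5 h at 37 °C. CCF4 substrate added 2.5 h at room temperature; 460/530 nm emission ratio gave %activity and AC50.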

Experiment [3] deals with Cytochrome P450 1A2 (Homo sapiens) (UniProt P05177). In words: p450-cyp1a2 (AID 410; calls by dose curve; further: potency means the concentration at half of the fitted maximal effect;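 on activity change, negative = inhibition: -100% = full effect of reference inhibitor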). Particulars: recombinant CYP1A2, luciferin-ME demethylation, luminescence; series mostly up to 57 µM. Put shortly: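 Human CYP1A2 (20nM) demethylated Luciferin-ME at its Km (100uM) in 100mM KPO4. After 10 min compound preincubation, NADPH regeneration ran the reaction 60 min at room temperature. Luciferin was read by luminescence, normalized to 57 uM furafylline.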
Chain of Cytochrome P450 1A2 (Homo sapiens) (P05177 whole entry, looked up): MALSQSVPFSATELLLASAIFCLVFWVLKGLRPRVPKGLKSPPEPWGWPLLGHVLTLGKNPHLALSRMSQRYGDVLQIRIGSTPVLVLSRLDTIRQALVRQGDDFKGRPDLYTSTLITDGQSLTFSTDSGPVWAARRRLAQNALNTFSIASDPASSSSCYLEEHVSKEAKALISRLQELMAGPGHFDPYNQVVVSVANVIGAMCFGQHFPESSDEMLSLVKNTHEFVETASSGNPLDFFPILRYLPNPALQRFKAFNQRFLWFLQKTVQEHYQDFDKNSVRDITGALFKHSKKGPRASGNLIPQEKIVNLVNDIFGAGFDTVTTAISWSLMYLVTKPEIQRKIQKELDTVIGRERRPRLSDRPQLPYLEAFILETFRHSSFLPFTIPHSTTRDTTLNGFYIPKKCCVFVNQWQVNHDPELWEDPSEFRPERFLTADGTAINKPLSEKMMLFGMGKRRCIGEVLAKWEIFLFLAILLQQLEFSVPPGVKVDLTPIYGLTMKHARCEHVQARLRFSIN

Experiment [4] is described as follows: NFAT Signaling Pathway (AID 444; active means well fitted curve in either direction with a large enough effect, not every such curve was filed as active;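 further: carbachol stimulus at about its EC50 of 1 µM final; on the % scale 0 is the no-effect control and ±100 the full control effect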). The settings on record: Jurkat NFAT-bla M1, carbachol, beta-lactamase ratio, 5 h; at 7.69 µM (top of the series) unless noted. Put shortly:
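Jurkat cells carrying an NFAT-driven β-lactamase reporter and co-transfected muscarinic M1 receptor were treated with compound plus carbachol (1 uM final, an EC50 level) for 5 h at 37 °C. CCF4 loading followed for 1 h at RT; 460/530 nm ratio gave %activity.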

Experiment [5] is described as follows: Stat Signaling Pathway (AID 446; active means well fitted curve in either direction with a large enough effect, not every such curve was filed as active;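 further: ME-180 cervical cancer cells given 40 pM IL-6 alongside compound; SIE-controlled beta-lactamase reporter measured as 460/530 nm FRET emission ratio; on the % scale 0 is the no-effect control and ±100 the full control effect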). Particulars: ME-180 SIE beta-lactamase reporter, IL-6 stimulated, 5 h; at 7.69 µM (top of the series) unless noted. The gist of the method: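 Reporter line: ME-180 cervical carcinoma, SIE-beta-lactamase. Treatment: compound with 40 pM IL-6, 5 hrs, 37 C, in low-serum OPTI-MEM with 10 mM HEPES pH 7.3. Detection: 460/530 nm fluorescence.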

Experiment [6] has as its target Glucocorticoid receptor (Homo sapiens) (UniProt P04150). In words: GR-GFP Redistribution (AID 450;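 active means compounds whose dose series gives a full or clear partial fitted curve of increased nuclear translocation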; further: potency means the concentration at half of the fitted maximal effect). Particulars: U2OS GR-GFP nuclear translocation, laser cytometry, 2 h.
For experiment [7] the target is unchanged. In words: GR-EFC Redistribution (AID 451; calls by dose curve; further: potency means the concentration at half of the fitted maximal effect). Particulars: CHO-K1 GR-EFC translocation, beta-gal luminescence, 2 h. Put shortly: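 CHO-K1 cells stably expressing nuclear-localized β-gal enzyme acceptor and GR fused C-terminally to the enzyme donor fragment; ligand-driven nuclear translocation restores β-gal by complementation. Compounds titrated up to 46 uM final, 2 h at 37 °C; luminescence read.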

Experiment [8] deals with Mitogen-activated protein kinase 10 (Mus musculus) (UniProt Q61831). In words: JNK3 AlphaScreen Assay (AID 530; active means well fitted curve in either direction with a large enough effect, not every such curve was filed as active;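 further: kinase came from lysate of stimulated human HepG2 cells; signal reports phosphorylation of biotinylated GST-cJun 1-79 at Ser73 with 10 µM ATP; on the % scale 0 is the no-effect control and ±100 the full control effect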). The settings on record: JNK3 lysate, c-Jun phosphorylation; series mostly up to 57.1 µM. Put shortly:
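JNK3 came from HepG2 lysates pre-activated with IL-1beta and TNF-alpha and phosphorylated biotinylated GST-cJun (1-79) at 10 uM ATP, pH 7.6, room temperature. Compounds were titrated. AlphaScreen signal used anti-phospho-cJun (Ser73) antibody.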
A general note: Bead proximity is the source of the signal in Alpha formats.

Experiment [9] addresses 3',5'-cyclic-AMP phosphodiesterase 4B (Homo sapiens) (UniProt Q07343). Kind of experiment: qHTS Assay for Inhibitors of PDE-IV (AID 607; active means well fitted activation curve with a large enough effect in the main read-out, with a control signal flat, not every such curve was filed as active; further: % of control where 0% means no effect). Particulars: HEK293 ACTOne CNG channel cells, membrane potential fluorescence; series mostly up to 22.9 µM. Put shortly:
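Cell-based read-out of cAMP via a modified cyclic nucleotide-gated channel and membrane potential dye (535/590 nm) in HEK293 cells expressing PDE4 endogenously. Compounds tested up to 22.9 uM final; 100 uM RO 20-1724 reference.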
(In qHTS, concentration-response curves come from the screen itself.)

Experiment [10] addresses Cytochrome P450 3A4 (Homo sapiens) (UniProt P08684). In words: qHTS Assay for Activators of Cytochrome P450 3A4 (AID 885). Further: nearly all actives have a fitted effect of over 65% in size. Particulars: recombinant CYP3A4, Luciferin-PPXE luminescence, 60 min; series mostly up to 57.1 µM. Put shortly: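 Signal was normalized against complete inhibition by 57 uM ketoconazole. The reaction used 20nM CYP3A4 with 25uM Luciferin-PPXE, 10-min compound preincubation and a 60-min NADPH-supported step at RT.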

The nature of experiment [11]: qHTS Assay for Lipid Storage Modulators (AID 1519; calls by dose curve). Particulars: Drosophila S3 cells, BODIPY lipid droplet/cell ratio, laser cytometry, cells loaded with oleic acid; for activity change, negative = inhibition: at 57.5 µM (top of the series). The gist of the method: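 Cells seeded at 5,000 per well were treated with compounds over a concentration series and loaded with oleic acid (400 uM, as added). Lipid droplet fluorescence (488 nm excitation, 500-530 nm channel) was read by laser-scanning cytometry and normalized to 20 uM Triacsin C.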

Experiment [12] has as its target Dual specificity protein kinase CLK4 (Homo sapiens) (UniProt Q9HAZ1). In words: qHTS Assay for Inhibitors of CDC-like Kinase 4 (Kinase-Glo Assay) (AID 1770). Further: on the % scale 0 is the no-effect control and ±100 the full control effect; nearly all actives have a fitted effect of over 65% in size. Particulars: recombinant Clk4, Kinase-Glo ATP depletion luminescence; series mostly up to 66.7 µM. The gist of the method: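 Clk4 25 nM, RS peptide 100 uM, ATP 1 uM, pH 7.5 Tris, 10 mM MgCl2, 2.5 mM DTT; 4.5 h RT; ATP depletion read by Kinase-Glo luminescence.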

Experiment [13] shares this target. Kind of experiment: qHTS Assay for Inhibitors of CDC-like Kinase 4 (ADP-Glo Assay) (AID 1771). Further: on the % scale 0 is the no-effect control and ±100 the full control effect; nearly all actives have a fitted effect of over 70% in size. The settings on record: recombinant CLK4, ADP-Glo luminescence; series mostly up to 80 µM. Put shortly:
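Clk4 (25 nM) was incubated 1 hr at room temperature with 100 uM RS repeat peptide and 1 uM ATP in buffer with 2 mM MgCl2, 0.5 mM EGTA, 2.5 mM DTT. ADP formed was quantified by ADP-Glo luminescence.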

The target is the same in experiment [14]. In words: qHTS Assay for Inhibitors of CDC-like Kinase 4 (ADP-FP Assay) (AID 1795).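 Further: recombinant human CLK4 phosphorylating RS repeat peptide at 1 µM ATP; on the % scale 0 is the no-effect control and ±100 the full control effect; nearly all actives have a fitted effect of over 60% in size.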 Particulars: Transcreener ADP fluorescence polarization; series mostly up to 50 µM. The gist of the method:
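Kinase activity was followed as ADP output, converted from fluorescence polarization with a calibration curve. Reactions ran one hour at low ATP (1 uM) with RS peptide substrate.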

Experiment [15] is described as follows: Primary qHTS for small molecule stabilizers of the endoplasmic reticulum resident proteome: Secreted ER Calcium Modulated Protein (SERCaMP) assay (AID 1508630). Further: on the % scale 0 is the no-effect control and ±100 the full control effect. Particulars: SH-SY5Y GLuc-SERCaMP (Gaussia luciferase released on ER calcium loss) secretion, thapsigargin, luminescence; series mostly up to 38.4 µM. The gist of the method:
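GLuc-SERCaMP-expressing SH-SY5Y cells, pretreated 16 h with compound, are challenged with thapsigargin to empty ER calcium stores; after 4 h, coelenterazine is added directly to the medium and luminescence is imaged.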

The target in experiment [16] is Cytochrome P450 2C19 (Homo sapiens) (UniProt P33261). In words: qHTS Assay for Inhibitors and Substrates of Cytochrome P450 2C19 (AID 899). Further: potency means the concentration at half of the fitted maximal effect; nearly all actives have a fitted effect of over 60% in size. Particulars: recombinant CYP2C19, luciferin-H EGE luminescence; series mostly up to 57.1 µM. The gist of the method:
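In 50mM KPO4, the reaction held 5nM enzyme and KM-level (10uM) Luciferin-H EGE; it ran 60 min at 37C after NADPH regeneration and a 10 min compound preincubation. Luminescence values were scaled to 57uM ketoconazole as complete inhibition.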

Experiment [17] addresses Ubiquitin carboxyl-terminal hydrolase 1 (Homo sapiens) (UniProt O94782). Kind of experiment: Inhibitors of USP1/UAF1: Pilot qHTS (AID 504865).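 Further: rhodamine fluorescence freed from ubiquitin-rhodamine substrate followed over time; top concentration of the series differs between compounds; on the % scale 0 is the no-effect control and ±100 the full control effect; nearly all actives have a fitted effect of over 35% in size.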 The settings on record: purified USP1/UAF1, Ub-rhodamine cleavage fluorescence; series mostly up to 54.9 µM. The gist of the method:
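Enzyme-free wells gave the negative control, while test wells held 1nM USP1/UAF1 preincubated with compound for 15 min at room temperature. Ub-Rho at 150nM final started the reaction, and fluorescence at 480/540 nm was recorded kinetically.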

A short description of experiment [18]: qHTS Assay for Identification of Small Molecule Agonists for Hypoxia Response Element Signaling Pathway (AID 914; active means well fitted activation curve with a large enough effect in the signal ratio, with a control signal flat, not every such curve was filed as active; the % refers to the signal ratio; further: % of control where 0% means no effect). The settings on record: ME-180 (cervical carcinoma) HRE-bla reporter, beta-lactamase ratio, CoCl2, 17 h; activation: stronger effect = higher value. The gist of the method:
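Reporter activity (beta-lactamase, CCF4 460nm/530nm ratio) in HRE-bla ME-180 cells is recorded after 17 h compound exposure with EC50 CoCl2 at 37 degrees Celsius. AC50 values come from titration data.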

Experiment [19] has as its target Cytochrome P450 2C9 (Homo sapiens) (UniProt P11712). Kind of experiment: qHTS Assay for Inhibitors and Substrates of Cytochrome P450 2C9 (AID 883). Further: on the % scale 0 is the no-effect control and ±100 the full control effect; nearly all actives have a fitted effect of over 60% in size. Particulars: recombinant CYP2C9, luciferin-H luminescence, 60 min; series mostly up to 57.1 µM. Put shortly: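 CYP2C9 deoxyluciferin hydroxylation, 37C, 60 min with NADPH regeneration; 10nM enzyme, 100uM Luciferin-H (KM). Glo detection reagent stopped reaction; luminescence normalized to sulphaphenazole (57uM) full inhibition.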

Where [20] appears, read: measured here: cell count channel max response.
Where [21] appears, read: measured here: lipid channel max response.

Structures are written as SMILES. Results filed as inconclusive are left out. Active and inactive are the calls of the source. Unless noted, the call rests on the fitted dose curve; in most records, active means well fitted curve in the direction sought with a large enough effect; inconclusive means small, poorly fitted or top-dose-only effect, or another doubt; inactive means no such curve, though single readings can be large; an effect the other way counts as inactive or inconclusive. Some results are limits rather than exact numbers.

Chain of Dual specificity protein kinase CLK4 (Homo sapiens) (Q9HAZ1 whole entry, looked up): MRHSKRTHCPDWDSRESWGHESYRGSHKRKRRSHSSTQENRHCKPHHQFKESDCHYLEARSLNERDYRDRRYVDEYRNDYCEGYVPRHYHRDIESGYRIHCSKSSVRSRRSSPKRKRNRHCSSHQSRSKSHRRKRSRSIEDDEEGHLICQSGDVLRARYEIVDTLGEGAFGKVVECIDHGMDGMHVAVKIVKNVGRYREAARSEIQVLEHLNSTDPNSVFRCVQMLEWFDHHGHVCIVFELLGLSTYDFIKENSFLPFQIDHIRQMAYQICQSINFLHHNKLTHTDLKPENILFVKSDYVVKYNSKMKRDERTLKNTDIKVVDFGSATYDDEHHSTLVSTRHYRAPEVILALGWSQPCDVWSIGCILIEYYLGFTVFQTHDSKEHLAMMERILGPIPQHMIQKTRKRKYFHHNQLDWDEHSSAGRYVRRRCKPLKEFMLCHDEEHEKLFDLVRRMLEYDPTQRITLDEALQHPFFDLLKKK
Chain of Lysosomal acid glucosylceramidase (Homo sapiens) (P04062 whole entry, looked up): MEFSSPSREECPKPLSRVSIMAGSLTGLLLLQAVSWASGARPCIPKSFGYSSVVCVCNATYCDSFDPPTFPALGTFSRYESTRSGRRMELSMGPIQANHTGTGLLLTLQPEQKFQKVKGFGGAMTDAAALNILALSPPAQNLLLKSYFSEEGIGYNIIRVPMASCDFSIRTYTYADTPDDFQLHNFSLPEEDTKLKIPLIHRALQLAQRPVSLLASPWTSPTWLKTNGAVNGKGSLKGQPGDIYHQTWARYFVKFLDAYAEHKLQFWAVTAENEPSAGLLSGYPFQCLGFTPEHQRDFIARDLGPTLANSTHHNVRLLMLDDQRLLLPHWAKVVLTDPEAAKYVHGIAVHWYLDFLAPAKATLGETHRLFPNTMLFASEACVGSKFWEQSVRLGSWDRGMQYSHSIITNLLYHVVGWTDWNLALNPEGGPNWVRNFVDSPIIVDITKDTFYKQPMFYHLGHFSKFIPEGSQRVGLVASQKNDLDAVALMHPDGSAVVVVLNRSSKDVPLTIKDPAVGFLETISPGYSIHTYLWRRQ
Chain of Cytochrome P450 3A4 (Homo sapiens) (P08684 whole entry, looked up): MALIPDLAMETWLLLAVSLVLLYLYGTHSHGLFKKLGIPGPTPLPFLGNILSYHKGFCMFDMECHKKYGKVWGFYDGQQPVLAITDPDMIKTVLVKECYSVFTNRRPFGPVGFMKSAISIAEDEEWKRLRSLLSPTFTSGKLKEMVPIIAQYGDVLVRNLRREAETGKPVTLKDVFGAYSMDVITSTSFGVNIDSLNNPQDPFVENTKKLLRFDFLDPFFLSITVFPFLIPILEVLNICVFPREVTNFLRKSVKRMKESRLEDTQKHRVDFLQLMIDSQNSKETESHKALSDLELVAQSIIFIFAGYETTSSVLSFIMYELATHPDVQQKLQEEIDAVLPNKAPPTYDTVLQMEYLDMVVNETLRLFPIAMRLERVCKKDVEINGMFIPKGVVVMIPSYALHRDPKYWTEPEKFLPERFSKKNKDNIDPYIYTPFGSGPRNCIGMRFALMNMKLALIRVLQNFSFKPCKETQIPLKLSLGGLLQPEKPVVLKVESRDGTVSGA
Chain of 3',5'-cyclic-AMP phosphodiesterase 4B (Homo sapiens) (Q07343 whole entry, looked up): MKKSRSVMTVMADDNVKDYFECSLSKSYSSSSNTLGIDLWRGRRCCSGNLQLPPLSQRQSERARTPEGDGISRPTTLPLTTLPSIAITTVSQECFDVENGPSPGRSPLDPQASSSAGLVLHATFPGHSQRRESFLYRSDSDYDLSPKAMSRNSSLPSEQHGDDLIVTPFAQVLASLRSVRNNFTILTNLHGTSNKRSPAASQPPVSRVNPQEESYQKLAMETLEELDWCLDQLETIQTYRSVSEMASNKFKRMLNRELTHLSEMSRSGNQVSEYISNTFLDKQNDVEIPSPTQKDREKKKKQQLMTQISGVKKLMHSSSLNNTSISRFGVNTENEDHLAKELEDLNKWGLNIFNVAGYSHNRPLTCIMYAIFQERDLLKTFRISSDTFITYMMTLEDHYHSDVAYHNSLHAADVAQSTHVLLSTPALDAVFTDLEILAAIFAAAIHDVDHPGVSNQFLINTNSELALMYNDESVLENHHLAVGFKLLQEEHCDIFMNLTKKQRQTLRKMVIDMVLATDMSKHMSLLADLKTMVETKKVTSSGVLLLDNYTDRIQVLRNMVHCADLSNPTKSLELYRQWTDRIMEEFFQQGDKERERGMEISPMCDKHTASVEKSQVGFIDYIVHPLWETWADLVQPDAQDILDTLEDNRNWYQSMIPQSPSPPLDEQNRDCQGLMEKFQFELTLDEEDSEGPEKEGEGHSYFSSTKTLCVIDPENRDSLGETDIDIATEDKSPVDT
Chain of Glucocorticoid receptor (Homo sapiens) (P04150 whole entry, looked up, the tested form may be a part): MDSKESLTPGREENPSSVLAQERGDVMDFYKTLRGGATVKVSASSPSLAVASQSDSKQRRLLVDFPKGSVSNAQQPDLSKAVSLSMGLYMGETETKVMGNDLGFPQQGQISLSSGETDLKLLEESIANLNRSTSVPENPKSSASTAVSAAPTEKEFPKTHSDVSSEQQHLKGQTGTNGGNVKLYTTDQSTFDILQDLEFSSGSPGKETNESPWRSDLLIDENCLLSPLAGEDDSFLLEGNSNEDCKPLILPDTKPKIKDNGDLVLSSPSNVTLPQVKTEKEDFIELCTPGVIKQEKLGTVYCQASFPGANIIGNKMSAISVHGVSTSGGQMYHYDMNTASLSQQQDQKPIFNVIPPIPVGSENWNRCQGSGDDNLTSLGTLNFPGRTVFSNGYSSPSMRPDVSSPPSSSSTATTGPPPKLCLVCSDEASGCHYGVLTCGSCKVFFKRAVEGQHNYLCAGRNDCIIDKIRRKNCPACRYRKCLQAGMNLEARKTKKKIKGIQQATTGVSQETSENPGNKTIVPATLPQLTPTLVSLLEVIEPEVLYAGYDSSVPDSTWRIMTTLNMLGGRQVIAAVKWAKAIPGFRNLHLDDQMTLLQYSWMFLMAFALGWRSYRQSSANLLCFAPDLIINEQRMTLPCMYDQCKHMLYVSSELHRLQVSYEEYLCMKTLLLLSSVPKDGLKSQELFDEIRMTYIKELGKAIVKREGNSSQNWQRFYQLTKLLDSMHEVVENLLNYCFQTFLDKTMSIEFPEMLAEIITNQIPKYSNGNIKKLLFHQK
Chain of Ubiquitin carboxyl-terminal hydrolase 1 (Homo sapiens) (O94782 whole entry, looked up): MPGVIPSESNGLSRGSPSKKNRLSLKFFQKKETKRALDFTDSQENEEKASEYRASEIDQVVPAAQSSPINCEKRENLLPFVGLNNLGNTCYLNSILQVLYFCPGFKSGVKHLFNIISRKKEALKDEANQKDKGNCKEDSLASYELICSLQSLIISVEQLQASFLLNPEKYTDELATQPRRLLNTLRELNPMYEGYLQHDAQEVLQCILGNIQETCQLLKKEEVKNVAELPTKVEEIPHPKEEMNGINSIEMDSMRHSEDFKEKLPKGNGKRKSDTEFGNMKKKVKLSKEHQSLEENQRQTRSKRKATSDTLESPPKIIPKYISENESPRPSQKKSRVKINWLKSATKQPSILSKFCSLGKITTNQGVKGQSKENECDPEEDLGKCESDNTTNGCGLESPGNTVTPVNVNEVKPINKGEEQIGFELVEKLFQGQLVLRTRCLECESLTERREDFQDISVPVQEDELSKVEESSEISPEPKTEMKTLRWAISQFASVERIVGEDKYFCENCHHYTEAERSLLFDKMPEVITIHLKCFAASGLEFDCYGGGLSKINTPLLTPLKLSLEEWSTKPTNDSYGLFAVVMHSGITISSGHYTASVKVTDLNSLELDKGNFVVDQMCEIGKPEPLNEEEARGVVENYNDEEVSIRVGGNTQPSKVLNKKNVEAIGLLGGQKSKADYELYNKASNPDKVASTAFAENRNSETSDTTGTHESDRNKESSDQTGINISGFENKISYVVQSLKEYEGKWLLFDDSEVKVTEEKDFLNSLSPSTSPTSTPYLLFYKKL
Chain of Cytochrome P450 2C9 (Homo sapiens) (P11712 whole entry, looked up): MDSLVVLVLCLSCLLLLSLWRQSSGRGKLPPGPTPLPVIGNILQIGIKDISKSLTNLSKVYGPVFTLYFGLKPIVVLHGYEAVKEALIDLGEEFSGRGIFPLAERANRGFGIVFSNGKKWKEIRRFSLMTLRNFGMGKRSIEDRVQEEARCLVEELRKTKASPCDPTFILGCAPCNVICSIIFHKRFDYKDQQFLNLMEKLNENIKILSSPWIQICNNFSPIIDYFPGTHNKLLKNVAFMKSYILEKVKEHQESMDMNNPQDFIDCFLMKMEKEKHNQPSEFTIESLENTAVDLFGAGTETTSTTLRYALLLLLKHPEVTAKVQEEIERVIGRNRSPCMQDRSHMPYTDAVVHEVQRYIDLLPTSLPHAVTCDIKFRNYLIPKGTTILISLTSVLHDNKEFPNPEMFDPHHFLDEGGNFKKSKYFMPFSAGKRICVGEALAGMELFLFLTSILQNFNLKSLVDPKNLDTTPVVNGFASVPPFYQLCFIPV

`O=c1c(-c2ccc(F)c(F)c2)nc2cncnc2n1C1CC1`: the Potency in experiment [1] is > 11.4 µM (inactive); in experiment [3] it was 0.1 µM (active); in experiment [6], > 9.22 µM (inactive); in experiment [7] it was > 46 µM (inactive). Also, the activity change, negative = inhibition is 3.77% (inactive) in [2], 7.2% (inactive) in experiment [4] and 8.82% (inactive) in experiment [11]. For the same molecule, in experiment [5], the activity, negative = inhibition is -6.38% (inactive). Further, the molecule was classed as inactive in [8]. Moreover, the Potency result in [9], in experiment [10], in [12], in experiment [13], in [14] and in experiment [15] was “inactive” throughout. Besides, the max response stood at 20.3% in experiment [11] (setting [20]) and 27.4% in experiment [11] (setting [21]).

Turning to `Cc1nc2cncnc2n(Cc2ccccc2)c1=O`, the Potency in experiment [1] is > 11.4 µM (inactive); in experiment [3], 12.6 µM (active); in [6], > 9.22 µM (inactive); in [7], > 46 µM (inactive); in experiment [16], 0.158 µM (active). In addition, the values for the activity change, negative = inhibition in experiment [2], in experiment [4] and in experiment [11] were -13.3% (inactive), -2.35% (inactive) and 1.73% (inactive), respectively. Further, the activity, negative = inhibition in experiment [5] is -15.3% (inactive). Also, the molecule was classed as inactive in experiment [8]. Also, the max response in experiment [11] (setting [20]) worked out at 12.6%; in experiment [11] (setting [21]) it was 8.3%. For the same molecule, the Potency result in experiment [12], in experiment [13], in experiment [14], in [17] and in experiment [15] was “inactive” in each case.

With `Cc1nc2cnc(N(C)C)nc2n(C2CC2)c1=O`, the Potency in experiment [1] was > 11.4 µM (inactive); in experiment [3] it was 3.98 µM (active); in experiment [6] it was > 9.22 µM (inactive); in experiment [7], > 46 µM (inactive). In addition, the activity change, negative = inhibition in experiment [2] was -20% (inactive); in [4] it was 4.63% (inactive); in [11], 5.93% (inactive). Moreover, the activity, negative = inhibition in [5] is -4.62% (inactive). Also, the molecule was classed as inactive in experiment [8]. Further, the Potency result in [9], in experiment [12], in experiment [13], in experiment [14], in experiment [17] and in [15] was “inactive” in each case. Besides, the activation in experiment [18] is 9.86% (inactive). The max response in [11] (setting [20]) worked out at 14.1%; in experiment [11] (setting [21]) it was 18.5%.

Turning to `CN(C)c1ncc2nc(-c3cc(F)cc(F)c3)c(=O)n(CCC#N)c2n1`, the Potency in experiment [1] is > 11.4 µM (inactive); in experiment [6], > 9.22 µM (inactive); in experiment [7] it was > 46 µM (inactive). In addition, the activity change, negative = inhibition in experiment [2] was 4.37% (inactive); in experiment [4] it was 29.2% (inactive); in experiment [11] it was 3.22% (inactive). In addition, the Potency entry in experiment [3], in experiment [9], in experiment [19], in experiment [10], in [12] and in experiment [13] was “inactive” in each case. Further, the Potency result in [14], in experiment [17] and in experiment [15] was “inactive” each time. In [5], the activity, negative = inhibition was 2.22% (inactive). For the same molecule, the molecule was classed as inactive in experiment [8]. Besides, the results for the max response in [11] (setting [20]) and in [11] (setting [21]) were 19.6% and 21.3%, respectively.

Regarding `NCCn1c(=O)c(CCc2ccccc2)nc2cncnc21`, the Potency is > 11.4 µM (inactive) in experiment [1], 12.6 µM (active) in experiment [3], > 9.22 µM (inactive) in experiment [6] and > 46 µM (inactive) in [7]. The activity change, negative = inhibition in experiment [2] is -1.99% (inactive); in experiment [4], -4.68% (inactive); in experiment [11], 4.81% (inactive). The activity, negative = inhibition in [5] was -4.77% (inactive). Also, in experiment [8], the outcome was inactive. Besides, the Potency result in experiment [9], in experiment [10], in experiment [12], in experiment [13], in experiment [14] and in experiment [17] was “inactive” throughout. The Potency entry in experiment [15] was “inactive”. The max response in experiment [11] (setting [20]) was determined as 26.7%; in [11] (setting [21]), 29.9%.
